This is one part of the list. Active and inactive are the calls of the source.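 The calls were made as follows: active = compounds whose half-maximal effective concentration is below 100 µM; inactive = the rest.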
Assay: empty-vector K562 compound effect – cell-based, flow cytometry, cherry pick set 2, counter-screen for ABCB6 inhibitor project, dose response (AID 624484)

With `Cc1ccc(CS(=O)(=O)c2ncc(Cl)c(C(=O)Nc3nnc(C)s3)n2)cc1` the outcome was “inactive”.

Reference: PubChem BioAssay AID624484 (NMMLSC, 2012)
